Source: PubChem BioAssay (Tox21)
Results filed as inconclusive are left out. Activity calls are given as the source filed them. Calls come from the whole dose curve.

Experiments:
[1] = target: Acetylcholinesterase (Homo sapiens) (UniProt P22303); assay: Acetylcholinesterase (AChE) small molecule antagonists: colormetric cell-based qHTS assay (AID 1347395); details: SH-SY5Y cells AChE activity, colorimetric (Ellman); series mostly up to 115 µM; note: nearly all actives have a fitted effect of over 30% in size
Acetylcholinesterase (Homo sapiens), sequence (P22303 whole entry, looked up): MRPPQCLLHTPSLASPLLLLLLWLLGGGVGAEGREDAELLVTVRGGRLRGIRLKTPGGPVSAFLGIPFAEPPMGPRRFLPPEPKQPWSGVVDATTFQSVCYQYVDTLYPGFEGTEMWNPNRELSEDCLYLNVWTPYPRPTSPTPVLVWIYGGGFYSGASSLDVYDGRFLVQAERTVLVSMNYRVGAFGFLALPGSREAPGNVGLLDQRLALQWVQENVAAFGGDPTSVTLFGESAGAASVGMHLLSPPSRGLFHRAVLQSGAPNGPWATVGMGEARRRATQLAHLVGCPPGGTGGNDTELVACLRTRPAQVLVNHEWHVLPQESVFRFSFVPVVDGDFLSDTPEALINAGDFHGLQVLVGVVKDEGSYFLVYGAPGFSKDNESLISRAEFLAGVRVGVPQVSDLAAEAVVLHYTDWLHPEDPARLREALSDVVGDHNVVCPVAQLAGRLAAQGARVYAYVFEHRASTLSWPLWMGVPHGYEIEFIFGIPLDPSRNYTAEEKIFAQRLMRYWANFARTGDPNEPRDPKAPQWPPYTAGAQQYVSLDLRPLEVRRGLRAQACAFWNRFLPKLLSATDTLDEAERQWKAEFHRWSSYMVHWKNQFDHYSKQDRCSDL
Procedure, shortened: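 Cells (SH-SY5Y, 2,000 per well) are seeded and left overnight at 37 C. Compound is added for 30 min, then DTNB and acetylthiocholine for a further 90 min at 37 C before absorbance-based thiocholine detection.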

[2] = target: Acetylcholinesterase (Homo sapiens) (UniProt P22303); assay: Acetylcholinesterase (AChE) small molecule antagonists: enzyme-based qHTS assay (AID 1347397); details: Potency: AChE enzyme activity inhibition; outcome: AChE enzyme activity inhibition; series mostly up to 115 µM; note: nearly all actives have a fitted effect of over 55% in size
Procedure, shortened: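 Enzyme inhibition was scored from DTNB-detected thiocholine formed by recombinant human AChE acting on acetylthiocholine. The 30 min compound preincubation and 10 min substrate reaction were both run at room temperature, with DMSO as vehicle control.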

[3] = target: Acetylcholinesterase (Homo sapiens) (UniProt P22303); assay: Acetylcholinesterase (AChE) small molecule antagonists: fluorescence cell-based qHTS assay (AID 1347398); details: SH-SY5Y cells; Potency: AChE activity; outcome: AChE activity; series mostly up to 115 µM; note: nearly all actives have a fitted effect of over 50% in size
Procedure, shortened: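 Endogenous acetylcholinesterase of SH-SY5Y neuroblastoma cells is measured in situ. After overnight attachment and 30 min compound exposure, cells receive acetylthiocholine and Thiolite Green; fluorescence is read after 40 min at room temperature.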

[4] = target: Acetylcholinesterase (Homo sapiens) (UniProt P22303); assay: Acetylcholinesterase (AChE) small molecule antagonists: enzyme-based qHTS assay with human liver microsomes (AID 1347399); details: Potency: qHTS inhibition; outcome: qHTS inhibition; series mostly up to 115 µM; note: nearly all actives have a fitted effect of over 60% in size
Procedure, shortened: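 Recombinant human AChE (50 mU/mL in the enzyme mix) and human liver microsomes (0.25 mg/mL final) were preincubated with compound and NADPH (0.25 mg/mL final) for 30 min at 37 C. Acetylthiocholine/DTNB was then added; thiocholine was read colorimetrically after 10 min at room temperature.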

Measured: Potency

CCOC(=O)CC(C)C
inactive: [1] | [2] | [3] | [4]

CCCCCCCCN1CCCC1=O
inactive: [1] | [2] | [3] | [4]

COc1ccc(/C=C/C(=O)c2ccc(OC)cc2OC)cc1
inactive: [1] | [2] | [3] | [4]

COc1cc(C=C2CCC/C(=C\c3ccc(O)c(OC)c3)C2=O)ccc1O
inactive: [1] | [2] | [3] | [4]

CCCCCCCCCCCCCCCCCC(=O)OCCCCCCCCCCCCCC(C)C
inactive: [1] | [2] | [3] | [4]

CCOC(=O)C(C)Oc1ccc(Oc2nc3ccc(Cl)cc3o2)cc1 (configuration not stated)
inactive: [1] | [2] | [3] | [4]

NS(=O)(=O)c1cc2c(cc1Cl)NC(C(Cl)Cl)NS2(=O)=O (configuration not stated)
inactive: [1] | [2] | [3] | [4]

CC(O)C(C)O (configuration not stated)
inactive: [1] | [2] | [3] | [4]

C=C1CC[C@H]2O[C@]2(C)CC[C@@H]2[C@@H]1CC2(C)C
inactive: [1] | [2] | [3] | [4]

Cc1cc2c(cc1CC(=O)c1sccc1S(=O)(=O)Nc1onc(C)c1Cl)OCO2
inactive: [1] | [2] | [3] | [4]

COC(=O)CS
inactive: [1] | [2] | [3] | [4]

Cc1nc2ccccc2n1Cc1ccc(Cl)cc1
inactive: [1] | [2] | [3] | [4]

CCCCCCCCc1ccc(S(=O)(=O)O)cc1
inactive: [1] | [2] | [3] | [4]

C[C@H](CCC(=O)O)[C@H]1CC[C@H]2[C@@H]3[C@H](O)C[C@@H]4C[C@H](O)CC[C@]4(C)[C@H]3C[C@H](O)[C@]12C
inactive: [1] | [2] | [3] | [4]

CC[C@H]1O[C@]2(CC[C@@H]1C)C[C@@H]1C[C@@H](C/C=C(\C)C[C@@H](C)/C=C/C=C3\CO[C@@H]4[C@H](O)C(C)=C[C@@H](C(=O)O1)[C@]34O)O2
inactive: [1] | [2] | [3] | [4]

COP(=O)(O)OP(=O)(O)OC
inactive: [1] | [2] | [3] | [4]

CC(=O)Nc1ccc(OCCOCCOc2ccc(NC(C)=O)cc2)cc1
inactive: [1] | [2] | [3] | [4]

O=C(O)CNC(=O)c1ccccc1I
inactive: [1] | [2] | [3] | [4]
